Screening results deposited in PubChem by National Center for Advancing Translational Sciences (NCATS).
Compounds with a hit are over-represented: about 21% of the library has one in this group of screens.
D3 ag: agonists of human D3 dopamine receptor | P35462 | D3R DiscoveRx beta-arrestin cells, luminescence, 90 min | max activation, % | actives 0.58% (n = 410,000) | AID 652048; in the data active means max activation above about 30%
Target sequence (P35462 whole entry, looked up): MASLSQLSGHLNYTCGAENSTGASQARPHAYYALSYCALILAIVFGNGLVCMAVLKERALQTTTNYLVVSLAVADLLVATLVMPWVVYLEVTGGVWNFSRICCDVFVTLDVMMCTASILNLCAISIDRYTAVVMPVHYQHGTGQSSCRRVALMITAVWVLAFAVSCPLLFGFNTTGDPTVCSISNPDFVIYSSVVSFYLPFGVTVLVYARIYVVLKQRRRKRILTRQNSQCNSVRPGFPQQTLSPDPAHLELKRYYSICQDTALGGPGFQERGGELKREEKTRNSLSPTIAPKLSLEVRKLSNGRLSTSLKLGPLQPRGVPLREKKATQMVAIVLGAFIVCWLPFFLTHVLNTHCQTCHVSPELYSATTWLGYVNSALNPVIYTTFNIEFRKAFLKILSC
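Agonist-mode cell screen: cells plated at 1500/well and incubated overnight at 37 °C, then exposed to library compounds for 90 min at 37 °C. Detection reagent was added for 30–60 min at room temperature, and luminescence was read.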
DRD3 antagonist: D3 dopamine receptor (human) antagonism. P35462. D3R cells, DiscoveRx beta-arrestin luminescence, antagonist mode; stronger effect = lower value. max response, negative = inhibition, %. actives 2.5% (n = 360,000). AID 652054; in the data active means max response below about -50%; inconclusive means no clear call, values can overlap the other calls
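Cells plated overnight at 1500 cells/well, then exposed to library compounds with dopamine controls for 90 minutes at 37 degrees C. DiscoveRx reagent added for 30–60 minutes at room temperature; luminescence read, quantitative HTS format.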
ClpP mod: qHTS Assay for Activators of ClpP; ATP-dependent Clp protease proteolytic subunit (Bacillus subtilis (strain 168)), P80244; purified B. subtilis ClpP, FRET peptide cleavage, 20 min; Potency, µM (series often up to 57.5 µM); actives 1.9% (n = 340,000); AID 651965, 2013; active means well fitted falling curve with a large enough effect; inconclusive means small, poorly fitted or top-dose-only effect; inactive means no such curve, though single readings can be large or run the other way; further: the source files actives as falling curves though it sought activators and does not explain the sign; nearly all actives have a fitted effect of over 65% in size
Target sequence (P80244 whole entry, looked up): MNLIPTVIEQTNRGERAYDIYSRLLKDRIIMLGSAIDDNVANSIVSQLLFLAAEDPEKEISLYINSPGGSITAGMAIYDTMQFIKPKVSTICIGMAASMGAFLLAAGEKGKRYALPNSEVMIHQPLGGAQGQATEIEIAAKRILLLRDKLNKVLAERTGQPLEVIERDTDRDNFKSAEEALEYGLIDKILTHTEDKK
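ClpP 10 microg/mL final, pH 8 Tris/KCl buffer with BSA, glycerol, Tween-20; compound pinned in; FRET-FV substrate; RT 20 min; Ex320/Em430; ΔFRET vs ADEP 5.8 microM, DMSO, no enzyme.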
TDP1 cell CPT: growth inhibition of DT40 Tdp1-/-;hTDP1 cells with camptothecin (screen for TDP1 inhibitors) | chicken DT40 Tdp1-/-;hTDP1 cells + 20 nM CPT, ATP luminescence, 48 h | Potency, µM (top dose mostly 46.2 µM), actives largely listed as inhibitors | actives 12% (n = 420,000) | AID 686979; further: nearly all actives have a fitted effect of over 55% in size
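Cell growth measured by CellTiter-Glo luminescence after a minimum 48 h, 37 C compound exposure with 20 nM CPT in Tdp1-knockout DT40 cells stably expressing hTDP1, seeded 400/well; qHTS titration format.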
IL1B secr inh: blocks inflammasome-driven IL-1 beta release | THP-1 LPS/ATP IL-1B secretion, AlphaLISA, 16 h; stronger effect = lower value | activity change, % at 57.5 µM | actives 4.7% (n = 360,000); in the data active means activity change below about -50%; inconclusive means mostly about -30% to -49%
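THP-1 cells pretreated 1 hr with compounds (up to 57.5 uM final), then stimulated with LPS (250 ng/mL final) plus ATP (1.25 mM final); secreted IL-1B measured by AlphaLISA after 16 hr, decreased signal indicating inhibition.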
DT40 TDP1 no CPT: qHTS for Inhibitors of human tyrosyl-DNA phosphodiesterase 1 (TDP1): qHTS in cells in absence of CPT; actives 15% (n = 420,000); AID 686978, 2013; DT40 Tdp1-/- hTDP1 cells, no CPT, ATP luminescence, 48 h; Potency, µM (doses to about 46.2 µM), usual class: inhibitors; further: nearly all actives have a fitted effect of over 55% in size
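Compound effects on proliferation are scored in DT40 Tdp1-/-;hTDP1 cells in the absence of CPT. ATP levels (CellTiter-Glo luminescence) are recorded after a ≥48 hr, 37 °C incubation.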
Numbers stand for hits; . = inactive; ? = inconclusive; / = no result shown; [ ] = another dose, or the depositor's remark. Unless noted, the call rests on the fitted dose curve; in most records, active means well fitted inhibition curve with a large enough effect; inconclusive means small, poorly fitted or top-dose-only effect; inactive means flat fitted curve, though single readings scatter.

SMILES	D3 ag	DRD3 antagonist	ClpP mod	TDP1 cell CPT	IL1B secr inh	DT40 TDP1 no CPT
CCN(CC(=O)Nc1ccc(NC(C)=O)cc1)C(=O)c1cccc(-n2cccc2)c1	.	.	.	.	.	?
CCc1ccccc1NC(c1nnc(-c2cccc(F)c2)o1)c1ccc(F)cc1Cl (centres undefined)	.	/	.	.	/	.
Cc1nc2ncccn2c1-c1csc(Nc2cccc(C(=O)O)c2)n1	.	.	/	.	.	.
O=C(NCC1CCCCC1)c1cc(Br)ccc1Cl	.	.	/	.	.	?
O=C1CCN(C(=O)c2ccccc2)c2ccccc21	.	.	.	.	.	.
C/C(=N\Nc1cccc([N+](=O)[O-])c1)c1cc(F)ccc1O	.	.	.	?	.	13µM
CC12CC3CC(C)(C1)CC(C(=O)NCc1ccncc1)(C3)C2	.	.	.	.	.	.
CSc1ccc(-c2ccc(C(=O)NCC3CCCO3)c(N3CCC(O)CC3)n2)cc1 (centres undefined)	/	/	/	.[9.04 µM]	/	.
CC(/C=N/Nc1nc(N2CCCCC2)nc(N2CCCCC2)n1)=C\c1ccccc1	39	.	.	?	.	.
C=CCOC(=O)C1=C[C@@H](c2ccc(Br)cc2)[C@H](CCCO)[C@@H](OCC)O1	.	.	.	?	.	?
COc1ccc(OC)c(S(=O)(=O)Nc2cnc3ccccc3c2)c1	.	.	.	?	.	23µM
CC(=O)N1CCc2cc(S(=O)(=O)NC(Cc3ccccc3)C(=O)Nc3ccc(C)cc3C)ccc21 (centres undefined)	.	/	.	?	/	.
Cc1nc2c3cc(Cl)ccc3n(CCN3CCOCC3)c2s1	.	.	.	?	.	15µM
COc1ccc(-c2noc(N3CCC(C(=O)N4CCN(c5ccccc5F)CC4)CC3)n2)cc1	.	/	.	?	/	5.17µM
CCc1ccc2oc(-c3cccc(N)c3)nc2c1	.	-52	.	.	.	.
CN(C)c1ccc(CN(Cc2ccco2)C(=O)c2ccco2)cc1	.	.	.	?	.	?
CCN1CCN(C(=O)c2cnn(-c3ncc4c(n3)-c3ccccc3CCC4)c2COC)CC1	/	/	/	.	/	.
CN(CC(=O)Nc1cccc(S(=O)(=O)N2CCCC2)c1)CC(=O)Nc1ccc(Cl)c(C(F)(F)F)c1	.	.	/	?	-65.9	16.4µM
O=C1CN(C(=O)/C=C/c2cc(Br)ccc2F)CCN1	.	.	/	.	.	.
CCN(CC)CCC(=O)N1c2ccccc2Sc2ccc(C(F)(F)F)cc21	.	/	/	.	/	.
Nc1nonc1-n1nnc(C(=O)N/N=C/c2cccc(Cl)c2)c1CSc1ccccc1	39	.	.	.	.	.
Cc1cccc(NC(=O)CSc2cc(C)c(C#N)c3nc4ccccc4n23)c1	.	.	.	18µM	.	12µM
O=C(NC(=S)Nc1ccccc1N1CCN(C(=O)c2ccccc2)CC1)c1cccs1	.	.	.	?	.	?
C/C(=N\OCC(=O)OCC(=O)N(Cc1ccccc1)C(C)(C)C)c1ccc2c(c1)OCO2	.	.	.	.	.	.
COCCn1c(=N)c(C(=O)NCC2CCCO2)cc2c(=O)n3ccccc3nc21 (centres undefined)	.	/	.	.	/	.
SMILES	D3 ag	DRD3 antagonist	ClpP mod	TDP1 cell CPT	IL1B secr inh	DT40 TDP1 no CPT
O=C1CC(c2ccccc2)CC2=C1C(c1ccccn1)Nc1ccccc1N2 (centres undefined)	.	.	.	.	.	.
COc1cc(-c2cnc3c(NC=O)cc(-c4ccsc4)cn23)cc(OC)c1OC	.	.	.	0.184µM	.	0.164µM
Cc1ccc(S(=O)(=O)N2CCCC2C(=O)Nc2ccc(Br)cc2)cc1 (centres undefined)	.	/	.	?	/	14.6µM
CS(=O)(=O)Nc1ccc(C2=NN(C(=O)C3CCCCC3)C(c3cccs3)C2)cc1 (centres undefined)	.	.	.	?	-59.2	23.1µM
CCC(C(=O)Nc1cc(OC)cc(OC)c1)n1nc(-c2ccc(C)c(C)c2)ccc1=O (centres undefined)	.	/	.	?	/	?
CCN(CC(=O)NCc1cccs1)C(=O)c1cccc(S(=O)(=O)Nc2ccc(OC)cc2)c1	.	.	.	.	.	.
CC(C)(C)OC(=O)NN1CC(=O)N2Cc3ccccc3C[C@@H]2C1=O	.	.	.	.	.	.
O=C(NCc1ccc2c(c1)CCN2C(=O)c1ccncc1)c1ccc(Cl)cc1	.	/	.	?	/	?
Cc1ccc(NS(=O)(=O)c2ccc(Cl)c(C(=O)Nc3ccccc3-c3nc4ccccc4[nH]3)c2)cc1C	.	.	35µM	7.3µM	.	8.2µM
CCCCCCN1C[C@H](n2cc(COC(=O)c3ccccc3)nn2)[C@@H](O)C[C@@H]1c1ccc(C)cc1	.	.	.	?	.	?
O=C(COC(=O)c1ccco1)Nc1nnc(-c2ccccc2)o1	.	.	/	.	.	.
COc1ccc(OCc2nnc(-c3ccccc3)o2)cc1	.	/	.	.	/	.
Cc1ccc(NC(=O)CSc2ncnc3ccccc23)cc1S(=O)(=O)N1CCCCC1	.	.	.	26µM	-95	?
COc1ccccc1CNC(=O)Cn1c(=O)nc(-c2ccccc2F)c2cc(Cl)ccc21	.	/	.	?	/	6.5µM
Cc1ccc(SC(C)C(=O)Nc2ccc(S(=O)(=O)N3CCOCC3)cc2)cc1 (centres undefined)	.	.	.	?	.	16µM
CC1(C)CC(=O)c2cc(-c3nc(-c4ccc(Cl)cc4)cs3)c(=O)n(-c3ccc(F)cc3)c2C1	.	/	39.8µM	?	/	?
O=C(c1ccccc1)N1CCN(c2cc(Cl)nc3cc(-c4cccc(Cl)c4)nn23)CC1	.	.	?	16µM	.	4.6µM
COc1cccc(N2CCN(C(=O)CCCCCNc3nc(=S)[nH]c4ccccc34)CC2)c1	.	.	/	4.61µM	-174.9	9.2µM
O=C(N1CCN(c2ccccn2)CC1)N1c2ccccc2Sc2ccccc21	.	?	.	0.73µM	.	0.92µM
COc1ccc(N(CC(=O)Nc2ccccc2C(=O)N2CCCC2)S(=O)(=O)c2ccccc2)cc1	.	.	.	20.6µM	.	16.4µM
CCC(=O)OC1=C(C(C)=O)N(Cc2ccccc2)S(=O)(=O)c2ccccc21	.	/	.	18µM	/	?
O=C(COc1ccc(Cl)cc1)NCC(c1cccs1)S(=O)(=O)c1ccc(F)cc1 (centres undefined)	.	/	.	?	/	?
S=C(NCc1ccco1)N1CCN(C/C=C/c2ccccc2)CC1	.	.	/	.	.	?
O=C(COC(=O)c1ccc(-c2ccc([N+](=O)[O-])cc2)o1)NC(=O)NC12CC3CC(CC(C3)C1)C2	.	.	.	16.4µM	.	13µM
